Gal4-VP16 FLuc – VP16 counterscreen qHTS for inhibitors of ROR gamma transcriptional activity; Drosophila S2 Gal4-VP16 UAS-luciferase, luminescence, 20 h; Potency, µM (top dose mostly 53.6 µM), inactives show top-dose activity, negative = inhibition, hits mostly inhibitors; 310,000 tested, 3.5% active;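 note: Gal4-VP16 expression switched on by copper sulfate through the metallothionein promoter; potency is the fitted concentration of half-maximal effect; nearly all actives have a fitted effect of over 50% in size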
RORg inh – qHTS for inhibitors of ROR gamma transcriptional activity; Potency, µM (series often up to 53.6 µM), inactives show at the top dose activity change, negative = inhibition, hits mostly inhibitors; 310,000 tested, 5.4% active; Drosophila S2 Gal4-RORgamma UAS-luciferase reporter, 20 h; Nuclear receptor ROR-gamma (Mus musculus), P51450; AID 2551, 2010; note: potency is the fitted concentration of half-maximal effect; nearly all actives have a fitted effect of over 60% in size
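Read-out: Photinus luciferase luminescence; inhibitors lower reporter signal. Insect Schneider cells with Gal4-ROR gamma fusion under metallothionein promoter, UAS reporter; 700 uM final copper sulfate induction, 20 hr, ambient temperature.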
TSHR antagonist – Antagonists of the Thyroid Stimulating Hormone Receptor: HTS campaign | Thyrotropin receptor (Homo sapiens), P16473 | TSHR-expressing cells, TSH-stimulated cAMP HTRF, 2 h; hits give low values | activity change, negative = inhibition, % at 11.5 µM | 330,000 tested, 0.2% active;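 active = activity change below a set negative limit, meaning inhibition stronger than a set level, cut at about -70% in these data; inconclusive = activity change between two set negative limits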
Target sequence (P16473 whole entry, looked up): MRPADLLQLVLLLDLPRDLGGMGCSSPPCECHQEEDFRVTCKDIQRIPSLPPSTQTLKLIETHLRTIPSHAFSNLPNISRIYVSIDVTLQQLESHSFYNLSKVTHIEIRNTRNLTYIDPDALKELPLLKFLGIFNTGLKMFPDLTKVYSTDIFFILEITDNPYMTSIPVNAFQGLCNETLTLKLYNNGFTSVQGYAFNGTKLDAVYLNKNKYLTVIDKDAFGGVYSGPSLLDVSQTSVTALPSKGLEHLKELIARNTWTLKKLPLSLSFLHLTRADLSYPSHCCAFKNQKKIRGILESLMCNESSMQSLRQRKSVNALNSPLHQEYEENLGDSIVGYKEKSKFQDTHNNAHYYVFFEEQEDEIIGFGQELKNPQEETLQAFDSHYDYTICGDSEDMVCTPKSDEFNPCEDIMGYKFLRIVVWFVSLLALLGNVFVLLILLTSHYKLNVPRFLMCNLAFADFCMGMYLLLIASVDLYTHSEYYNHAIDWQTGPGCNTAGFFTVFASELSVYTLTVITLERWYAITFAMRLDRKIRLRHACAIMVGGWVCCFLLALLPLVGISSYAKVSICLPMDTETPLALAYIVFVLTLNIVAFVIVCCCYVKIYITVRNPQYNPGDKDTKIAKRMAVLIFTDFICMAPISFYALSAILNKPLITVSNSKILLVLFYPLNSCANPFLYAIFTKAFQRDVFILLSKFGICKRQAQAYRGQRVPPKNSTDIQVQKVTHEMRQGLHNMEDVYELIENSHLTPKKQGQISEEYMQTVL
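Competitive HTRF cAMP read-out (cryptate anti-cAMP antibody, cAMP-d2; 30 min, room temperature) in freshly harvested TSHR cells. Compounds added before TSH at EC80 (4nM final), followed by 2 hours' incubation at 37 deg C.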
ELG1 repair inh – qHTS screen for small molecules that inhibit ELG1-dependent DNA repair in human embryonic kidney (HEK293T) cells expressing luciferase-tagged ELG1; HEK293T ELG1-luciferase reporter, luminescence, 16 h; DNA damage induced by 5-fluorouridine; Potency, µM (titrated, usually from 46.1 µM), without a hit: at the highest dose activity change, negative = inhibition, most hits filed as inhibitors; 330,000 tested, 2.3% active; note: potency is the fitted concentration of half-maximal effect; nearly all actives have a fitted effect of over 55% in size
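In this reporter screen, reduction of luminescence relative to DMSO vehicle indicated activity. Compounds and 5-fluorouridine were added together to 2,000 cells per well, incubated for 16 hr at 37 °C, then developed with ONE-Glo.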
Coupling enz – qHTS Assay for Inhibitors of Fructose-1,6-bisphosphate Aldolase from Giardia Lamblia: Coupling assay counterscreen; activity change, negative = inhibition, % at 58.2 µM, hits read low; 290,000 tested, 0.67% active; coupling enzyme system counterscreen, AmpLite Red fluorescence; in the data active = activity change below about -30%
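Counterscreen lacking aldolase: glyceraldehyde-3-phosphate coupling-enzyme reagent preincubated 10 min at RT with compound (at 57.5 uM final), then substrate/coupling system with AmpLite Red added; fluorescence read at 525/598 nm after 20 min RT.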
ELG1 FLuc counter – qHTS screen for small molecules that inhibit ELG1-dependent DNA repair: Hit Confirmation in Cell-Based Luciferin Assay. shares compounds with ELG1 repair inh. cell-free firefly luciferase luminescence counter-screen, ViewLux. Potency, µM (titrated, usually from 46.1 µM), without a hit: at the top dose activity change, negative = inhibition, hits mostly inhibitors. 350 tested, 3% active. AID 624247, 2012; note: potency is the fitted concentration of half-maximal effect
ELG1-Luc inh – HTS assay for small molecules that inhibit ELG1-dependent DNA repair in human embryonic kidney (HEK293T) cells expressing luciferase-tagged ELG1: Hit Confirmation; shares compounds with ELG1 repair inh; HEK293T ELG1-luciferase levels, luminescence; cells co-treated with 5-fluorouridine; Potency, µM (doses to about 46.1 µM), without a hit: at the highest dose activity change, negative = inhibition, usual class: inhibitors; 670 tested, 68% active; AID 624248, 2012; note: potency is the fitted concentration of half-maximal effect; nearly all actives have a fitted effect of over 55% in size
ELG1-Luc MMS – MMS-stimulated human ELG1 repair inhibition, confirmed | HEK293T luciferase-tagged ELG1 level, MMS stimulated | Potency, µM (highest dose often 46.1 µM), for the others: top-dose activity change, negative = inhibition, most hits filed as inhibitors | shares compounds with ELG1 repair inh | AID 624249 | 670 tested, 53% active; note: potency is the fitted concentration of half-maximal effect; nearly all actives have a fitted effect of over 60% in size
ELG1 5-FU – qHTS screen for small molecules that inhibit ELG1-dependent DNA repair: Hit Confirmation with 5FU Viability | shares compounds with ELG1 repair inh | cell viability with 5-FU, ELG1-dependent repair | 670 tested, under 10 active | Potency, µM (titrated, usually from 46.1 µM), inactives show top-dose activity change, negative = viability loss, usual class: cytotoxic;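 note: ELG1-luc HEK293T cells cotreated with 5-fluorouridine at 10 µM final; potency is the fitted concentration of half-maximal effect; viability measured 16 h after compound addition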
ELG1 MMS viab – qHTS screen for small molecules that inhibit ELG1-dependent DNA repair: Hit Confirmation with MMS Viability. shares compounds with ELG1 repair inh. Cell viability with MMS, ELG1-dependent DNA repair. Potency, µM (series often up to 46.1 µM), for inactives: top-dose activity change, negative = viability loss, hits mostly cytotoxic. 670 tested, 33% active. AID 624251, 2012;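 note: ELG1-luc HEK293T cells co-treated with 10 µM MMS; potency is the fitted concentration of half-maximal effect; viability read 16 h after compound addition; nearly all actives have a fitted effect of over 60% in size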
ELG1 unstim viab – qHTS screen for small molecules that inhibit ELG1-dependent DNA repair: Hit Confirmation with Unstimulated Viability Assay; 900 tested, 8% active; Potency, µM (doses to about 45.9 µM), inactives show top-dose activity change, negative = loss of viability, usual class: cytotoxic; cell viability counter-screen, unstimulated, luminescence; shares compounds with ELG1 repair inh;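 note: potency is the fitted concentration of half-maximal effect; compound exposure lasted 16 hours before reading; nearly all actives have a fitted effect of over 55% in size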
FLuc enzyme – qHTS screen for small molecules that inhibit ELG1-dependent DNA repair: Hit Confirmation in Biochemical Luciferin Assay; shares compounds with ELG1 repair inh; 350 tested, 10% active; purified firefly luciferase, luminescence counter-screen; AID 624253, 2012; Potency, µM (doses to about 57.5 µM), without a hit: top-dose activity, negative = inhibition, most hits filed as inhibitors; note: potency is the fitted concentration of half-maximal effect
Numbers without * were called inactive; u = inconclusive; x = no result given; [ ] = remark or other dose. In the library only some 8% were active in any assay of this set; here they are far more common. Unless noted, calls come from the whole dose curve; as a rule, active = well fitted curve in the direction sought with a large enough effect; inconclusive = small, poorly fitted or top-dose-only effect, or another doubt; inactive = no such curve, though single readings can be large; an effect the other way counts as inactive or inconclusive. % is set by controls: 0 for no effect and ±100 for the full control effect.

SMILES	Gal4-VP16 FLuc	RORg inh	TSHR antagonist	ELG1 repair inh	Coupling enz	ELG1-Luc inh	ELG1-Luc MMS	ELG1 5-FU	ELG1 MMS viab	ELG1 unstim viab	others
COc1cc(C(=O)Oc2ccccc2/C=N/NC(=O)c2ccc(C)c(Cl)c2)cc(OC)c1OC	u	5.01µM*	8.1	4.61µM*	-0.2	2.81µM*	u	u	-11.1%	-9.8%
O=C(C1CCCN(S(=O)(=O)c2ccc(F)cc2)C1)N1CCCCC1 (stereo unspecified)	-9.8%	12.5%	-14.8	15.3%	x	x	x	x	x	x
O=C1CC(=O)NC(SCC(=O)Nc2ccccc2[N+](=O)[O-])=N1	2.3%	7.2%	-17.4	2.5%	4.2	x	x	x	x	x
O=C1c2cccc(OCc3ccc(F)cc3)c2CCN1Cc1ccccc1	u	u	-37.1	u	-24.3	u	4.45µM*	-10.3%	6.28µM*	u
COc1cccc(NC(=O)CSc2nc3ccccc3c(=O)n2CCCC(=O)NCCCN2CCOCC2)c1	-4.5%[10 µM]	-1.4%	-0.4	-8.2%	2.8	x	x	x	x	x
COc1ccc(C(=O)NC(=S)Nc2ccc3oc(=O)ccc3c2)cc1	-15.8%	-13.9%	-10.3	-2.0%	-1.2	x	x	x	x	x
CCOC(=O)c1cnc(-n2nc(C)cc2C)nc1Nc1ccc(O)cc1	-3.8%	-40.5%	-0.8	4.11µM*	-1.3	3.53µM*	2.5µM*	-2.6%	2.81µM*	u
COc1ccccc1N(C)S(=O)(=O)c1ccc(C(=O)NNC(=O)c2ccccc2O)cc1	x	x	-5.2	-25.9%	x	x	x	x	x	x
COc1cc(OC)c2c(-c3cccc(-c4ccc(C#N)cc4)c3)cc(=O)oc2c1	-6.3%	5.6%	4.6	4.61µM*	1.7	u	7.91µM*	u	7.05µM*	u
Cc1ccc(-c2nnc(NCc3nc4ccccc4[nH]3)c3ccccc23)cc1S(=O)(=O)N1CCOCC1	-3.7%	6.7%	14.0	4.61µM*	0.6	7.05µM*	15.8µM*	9.2%	u	u
CC(C#N)Sc1ccc(S(=O)(=O)N(C)C2CCCCC2)cn1 (stereo unspecified)	x	x	-5.3	15.2%	x	x	x	x	x	x
C=CCNC(=O)N1CCc2nc(-c3ccccc3)c3c(c2C1)CO[C@@H](C)C3	x	x	x	x	2.8	x	x	x	x	x
CC(CCc1ccccc1)NS(=O)(=O)c1ccc(Cl)c(C(=O)O)c1 (stereo unspecified)	4.4%	-21.1%	-3.0	15.9%	8.7	x	x	x	x	x
O=C(N/N=C/c1cccs1)C1COc2ccccc2O1 (stereo unspecified)	u	u	10.0	4.1%	0.6	x	x	x	x	x
C=CCN1C(=O)c2ccccc2Sc2ccc(C(=O)NCC(OC)OC)cc21	0.3%	2.2%	15.8	2.8%	-1.1	x	x	x	x	x
COCCNC(=S)Nc1cc(OC)c(NC(=O)c2ccco2)cc1OC	-3.7%	-31.2%	-1.4	12.9%	0.6	x	x	x	x	x
CCCNC(=O)C(=O)Nc1ccc2c(c1)N(S(=O)(=O)c1cccs1)CCC2	x	x	-9.8	3.26µM*	x	15.8µM*	5.6µM*	u	u	-9.9%
COc1ccc(CNC(=O)C2=CC(c3ccc(OC)c(OC)c3)=NS(=O)(=O)N2C)cc1	4.0%	-5.7%	-9.3	-28.4%	2.8	x	x	x	x	x
C=CCc1c(OC(C)=O)c2ccccc2n(C)c1=O	-1.4%	5.0%	-5.9	3.26µM*	5.1	u	7.05µM*	0.0%	9.96µM*	u
CC(Sc1nnc2n1CCCCC2)C(=O)Nc1cccc(S(=O)(=O)N2CCOCC2)c1 (stereo unspecified)	x	x	15.3	15.0%	x	x	x	x	x	x
Cc1cc(NC(=O)c2cnn3c(C(F)(F)F)cc(-c4ccccc4)nc23)no1	-14.4%	2.9%	0.6	7.31µM*	-2.6	5µM*	u	10.0%	u	u	ELG1 FLuc counter=98.1%;FLuc enzyme=-4.0%
CCCn1c(C(C)NC(=O)c2ccccc2)nc2ccccc21 (stereo unspecified)	-18.1%	u	-0.6	-7.5%	-4.4	x	x	x	x	x
NC(=O)c1ccc(N2CCN(c3ccc(O)cc3)CC2)c([N+](=O)[O-])c1	-0.3%	0.1%	-10.1	4.11µM*	-9.1	6.28µM*	4.7%	u	u	-1.5%

From PubChem BioAssay
